This assay is described as follows: NCI Yeast Anticancer Drug Screen. Data for the rad52 strain (AID 147).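 Note: 0% = growth of vehicle-treated control cultures.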 The note with it: S. cerevisiae rad52 mutant growth inhibition, active compounds read high. Here is the method: Growth inhibition of yeast strains with defined genetic alterations is measured as a screen for potential anti-cancer activity. Selected strains with alterations in DNA damage repair or cell cycle control were exposed to compounds and growth inhibition was measured relative to vehicle treated controls. The strain used in this assay is rad52

About 79,000 compounds went through this panel and 15% of them were active in at least one assay; those are over-represented in the sample as a whole. A number with no mark means an inactive call. The source made the active and inactive calls. Cut-off read from the data, not from the text of the source: active = growth inhibition above about 70%; inactive = the rest.

Consider `CC(C)(C)c1nc2c(o1)C(=O)c1ccccc1C2=O`, for which the growth inhibition runs as follows: (at 1.2 µM) -27%; (at 3.7 µM) -22%; (at 11.0 µM) 20%; (at 33.0 µM) 89% (active); (at 100.0 µM) 98% (active).
For `FC(F)(F)c1cc(NC(=S)N2c3ccccc3-n3cccc3C2c2cccnc2)cc(C(F)(F)F)c1` (stereo not given), the growth inhibition runs as follows: (at 1.2 µM) -3%; (at 3.7 µM) -5%; (at 11.0 µM) -9%; (at 33.0 µM) -3%; (at 100.0 µM) -4%.
Turning to `CCCCCCCC1(N=[N+]=[N-])C(=O)c2ccccc2N(C)C1=O` (stereo not given), the growth inhibition (at 1.2 µM) is 2%; the growth inhibition (at 3.7 µM) was 18%; the growth inhibition (at 11.0 µM) was 18%; the growth inhibition (at 33.0 µM) was 68%; the growth inhibition (at 100.0 µM) is 75% (active).
In the case of `Cc1nc(-[n+]2nc(-c3ccncc3)nn2-c2ccccc2)sc1C`, the growth inhibition (at 1.2 µM) is -2%; the growth inhibition (at 3.7 µM) was -2%; the growth inhibition (at 11.0 µM) is 0%; the growth inhibition (at 33.0 µM) is 38%; the growth inhibition (at 100.0 µM) is 5%.
Take `CN1CCc2ccccc2C1Cc1ccccc1NC(=O)c1sc2ccccc2c1Cl` (stereo not given): the growth inhibition runs as follows: (at 1.2 µM) -35%; (at 3.7 µM) -38%; (at 11.0 µM) -15%; (at 33.0 µM) -8%; (at 100.0 µM) 93% (active).
As for `O=C(/C=C\c1ccc(Cl)cc1Cl)c1cccs1`, the growth inhibition is, setting by setting: (at 1.2 µM) -2%; (at 3.7 µM) -3%; (at 11.0 µM) 3%; (at 33.0 µM) 10%; (at 100.0 µM) 16%.
With `NC(=NCc1ccccc1)N/N=C\c1ccnc2ccccc12`, the growth inhibition by setting is: (at 1.2 µM) 0%; (at 3.7 µM) -3%; (at 11.0 µM) 0%; (at 33.0 µM) 0%; (at 100.0 µM) 32%.
As for `CN=C(N)N/N=C/c1ccc2c(c1)Cc1ccccc1-2`, the growth inhibition (at 1.2 µM) is 6%; the growth inhibition (at 3.7 µM) was 19%; the growth inhibition (at 11.0 µM) was 20%; the growth inhibition (at 33.0 µM) is 31%; the growth inhibition (at 100.0 µM) was 94% (active).

The record behind these values is PubChem BioAssay (NCI).
